# Source: the supplement of paper PMC6555819
# Key:
# Test in all cases: PBM binding z-score (relative to random genomic background probes); higher = stronger binding; sequences stand for … in GC…GCGATTGACAGCGTAGAATGAAGG
# [1] = test system: FXR:RXRa (NR concentration 270 nM, RXRa partner concentration 90 nM)
# Outline: (§1)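 Binding z-scores were set against random background probes. The data came from custom Agilent 4×180K protein-binding microarrays carrying double-stranded probes with 34-nt variable regions, incubated 1 h with ligand-free nuclear receptor dimers. Partner-specific antibodies detected binding, and scanned fluorescence was regression-normalized.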
# [2] = test system: LXRa:RXRa (NR concentration 270 nM, RXRa partner concentration 90 nM)
# Outline: as §1
# [3] = test system: LXRa homodimer (NR concentration 270 nM)
# Outline: as §1
# [4] = test system: LXRb:RXRa (NR concentration 270 nM, RXRa partner concentration 90 nM)
# Outline: as §1
# [5] = test system: LXRb homodimer (NR concentration 270 nM)
# Outline: as §1
# [6] = test system: PPARa:RXRa (NR concentration 270 nM, RXRa partner concentration 90 nM)
# Outline: as §1
# [7] = test system: PPARg:RXRa (NR concentration 180 nM, RXRa partner concentration 90 nM)
# Outline: as §1
# [8] = test system: PPARg:RXRa 270nM:90nM, anti-RXR (NR concentration 270 nM, RXRa partner concentration 90 nM)
# Outline: as §1
# [9] = test system: PPARg:RXRa 30nM:10nM, anti-RXR (NR concentration 30 nM, RXRa partner concentration 10 nM)
# Outline: as §1
# [10] = test system: PPARg:RXRa 90nM:30nM, anti-RXR (NR concentration 90 nM, RXRa partner concentration 30 nM)
# Outline: as §1
Sequence,PBM binding z-score [1],PBM binding z-score [2],PBM binding z-score [3],PBM binding z-score [4],PBM binding z-score [5],PBM binding z-score [6],PBM binding z-score [7],PBM binding z-score [8],PBM binding z-score [9],PBM binding z-score [10]
CAAACTAGGTCTCGAAAGGTCAAAGTCGAATGAC,4.95,5.78,5.59,5.49,1.63,5.51,5.33,5.32,2.94,4.72
TCATATAGGTAACCAGGTGAAAGTCCGTAAGTTA,0.67,0.846,0.139,1.04,0.073,2.95,4.7,4.35,4.08,4.4
ATCTCTAGGTAAAGATAATTCAGTGAATGCAAAT,0.311,0.4,0.217,0.485,0.372,0.312,0.908,0.48,0.443,0.348
CCTTACGGTTCACGAGGTTATAGCACGACGAGCG,3.45,3.49,1.87,2.57,0.189,3.75,1.96,2.4,0.593,1.58
ACTTACGCGTCAACGAGGTTATAGCACGCGTATA,0.0989,0.589,-0.0981,0.964,0.0457,1.35,0.862,0.282,0.115,0.253
TTACCAAGGTGAAGGTTGTTGATCCCTCTGTAGA,0.965,0.801,-0.298,0.622,-0.706,1.61,1.21,2.25,1.07,1.96
CGTCCAAGGTCAATACTAGGTCAGTGAAAGCATT,6.7,5.42,3.65,4.71,1.55,5.33,4.52,4.7,2.1,3.73
CAAACTAGGTCACAGAGTTCAAAGTCCGTGCGTA,6.27,6.12,7.46,4.98,0.834,6.05,9.65,7.78,6.58,8.06
TGTCAAAGTTCAAAGGTAAGGTAAGTATCCACAC,7.21,6.56,4.78,4.45,1.75,5.46,8.72,7.6,5.24,7.45
CAAACTAGGTCAACAGGTCAAAGTCCGCTTCCCG,6.05,5.38,3.92,4.38,1.14,6.02,9.26,7.93,6.55,8.02
CCTTACGCGTCACTGACAGGTTATAGCATTTGGA,0.188,0.449,0.568,0.697,0.644,0.558,0.31,0.128,0.0399,0.241
TCTCGGAGGACACGAAGGTCAGATCTTTCCAGAG,1.76,1.41,1.09,1.64,-0.544,1.98,0.475,1.77,2.61,2
ATCGAAAGGTCGACGAGGTCAGTATACACCGTTT,5.54,5.03,1.52,4.61,0.78,5.04,3.64,4.13,1.28,2.65
ATATCTAGGTTATCGGGTCATTCAGTTTGCGCAT,3.27,3.47,2.2,3.33,1.83,4.98,6.91,6.17,4.2,6.24
ACTAGTTCGTCAGCTGAGGTCACACACAATTCGG,3.55,3.53,2.68,4.09,0.796,4.03,1.75,2.28,0.594,1.5
CCTGCTAGGTCAATGGTAAGCTAAAGCAGCTCGC,2.96,2.11,-0.107,1.19,-0.205,2.84,2.52,2.98,0.395,2.09
CCTTACGGGTCAACGTTATAGCACGGGTGGTACG,4.79,3.47,-0.0163,2.99,-0.125,4.99,4.45,4.48,1.52,3.43
AGAATGATGTTATTAAGATCAGGGAATTGCGGTC,-0.0815,-0.447,6.67e-05,-0.339,-0.205,0.0831,0.179,-0.306,-0.179,-0.208
CGTCCAAGGTCAGAGAGGTCTGTGAATGCCGAGT,4.66,3.14,0.0313,2.1,-0.51,3.92,2.27,2.64,0.0649,1.45
TAGCCTAGCTCAGATCGGGCCAGTATACGCTATA,-0.961,-1.35,-1.07,-1.25,-1.34,-1.21,-0.0455,-0.972,-0.749,-0.992
GCGCGGAGGACAAGGTCAGAGCTTTGTCCGTAGA,1.64,1.37,-0.378,1.01,-1.25,2.27,0.135,1.16,-0.943,0.36
GCTAGGTGGTCAGTAAAAGGTCACACACCGGTCG,3.63,4.57,4.44,4.2,0.699,4.56,2.78,4.14,1.72,3.51
ACTGGCAGGCCAAGGGTCACTCAAGATTAGTCCG,2.36,2.55,-0.0676,2.36,-0.732,3.88,5.21,5.21,3.1,5.1
TCTATTAGTTGATTTGGGCAACCGAAACAGCGGA,0.267,0.602,0.223,0.863,1.2,0.657,-0.145,1.83,3.74,3.01
ATCGAAAGGTCTACGAGGTGAGTATACACCGTTT,0.287,0.343,-0.515,0.353,-0.0521,1.03,0.797,0.573,0.114,0.523

Sequence,PBM binding z-score [1],PBM binding z-score [2],PBM binding z-score [3],PBM binding z-score [4],PBM binding z-score [5],PBM binding z-score [6],PBM binding z-score [7],PBM binding z-score [8],PBM binding z-score [9],PBM binding z-score [10]
ATATGTAAGTTAGCTGGGGTCATTCAGACTAGGC,4.05,3.87,1.64,4.47,0.895,4.17,1.49,2.48,0.721,1.49
GCTTGTAGATCAAGGTTAGGAAAGACTAAGCTAA,-0.51,-0.347,-0.468,-0.37,-0.511,0.626,0.0578,0.548,-0.199,0.557
AGTCACAGTTCAGGACGAGGTAACGTAAAGCACG,1.01,0.828,0.0856,0.666,-0.159,1.35,1.15,0.998,0.403,0.623
ATATGTAGGTTTCATCCGGGTCATTCAGGCTATG,1.4,1.72,0.315,2.07,0.658,3.09,2.23,2.17,0.721,1.43
GCGACAGGGGCAAAGCAGGTTACCATAAGGTTGG,0.475,1.06,-0.402,0.691,-0.988,1.41,0.589,0.106,-0.427,-0.446
CCTATTAGTTGACCATAAGGGCAACCGTAGCTCG,0.644,0.364,0.502,0.478,0.7,0.679,0.376,0.487,0.0256,0.357
GCTGCTAGGTCAATTGATGGTCAGCTAAAGCTCG,2.8,2.21,-0.0789,1.47,0.292,2.93,1.36,1.87,-0.0907,1.18
CCTCACGGGTCACTCCAGGTTATAGCATCGGAGT,4.64,7.34,1.76,5.28,0.129,4.16,2.19,2.85,0.902,1.92
TCATGTAGATCAGCAGGTTAAGAAAGCTGGCCAA,-0.0707,0.39,-0.338,0.259,-0.58,0.606,-0.175,1.5,2.67,2.16
CAAACTAGGTCAACGGTCAAAGTCGAGCCAACCA,5.58,4.31,2.25,3.09,0.978,6.16,11,9.5,8.86,11
GCATAAAGGTAATACAAGGTGAAAGTCCGATTGT,0.963,4.21,0.396,1.65,-0.394,2.06,0.943,1.72,0.61,0.948
GCAGACAGGTGAAACGCAGGTAAGTCAGGGTGGC,-0.334,-0.134,-0.679,-0.502,-0.938,0.476,0.369,-0.16,-0.946,-0.534
CAAACTAGGTCACAGATGTCAAAGTCCGTGCGTA,3.99,3.51,0.769,2.81,0.443,5.44,8.76,7.33,5.52,7.25
CGAACTTGGTCATCCAGGACAGTGAATACATTGA,0.205,-0.0973,-0.0371,-0.13,-0.606,0.208,0.624,-0.0338,0.133,-0.228
CAAACTAGGTCACGAAAGGTCAAAGTAGAATGAC,7.59,8.11,8.28,7.19,2.72,6.77,10.6,8.55,6.87,8.89
CCGAGTAGGTTATGGAGCATTCAGGCAACGGTGA,0.0328,0.259,0.125,0.219,-0.185,1.01,1.36,2.08,0.32,1.46
ACTCGGAGGACAAAGATCAGAGCTACGCCAGTGA,-0.308,-0.42,-0.56,-0.616,-0.443,0.399,1.61,2.24,0.508,1.43
TGAATGAGGTTATAAGATCAAGGAACGTTGCAAA,1.48,1.44,-0.207,0.961,0.00759,3.01,1.79,2.39,1.08,1.89
CTACCAAGGTTAACAAGGTCGTTGATTACTATTC,2.61,3.3,1.09,2.89,0.472,3.28,1.03,1.76,0.841,1.46
TCTATTAGTTGAAGGGCAACCGCCGAGTCCGTTT,0.913,0.871,0.578,0.586,0.231,0.935,-0.454,2.19,3.81,2.91
GGAACGAGGGCAAGGTTGATAGCATCTGTCGACG,0.705,0.414,-0.458,0.32,-0.386,2.82,4.49,5.17,3.62,4.91
CCTGTTAGGTCATGGTCAGCTAATCTACAGTATG,4.26,2.77,0.732,2.3,0.739,3.71,1.92,2.38,0.613,1.33
GCAGACAGGTGAAACGCAGGTAACTCGGGGTGGC,-0.13,0.49,-0.695,0.134,-0.553,0.89,0.313,0.104,-0.699,-0.194
GCTATTAGTTGAAAGGGCCACCGAATGATTCTCG,-0.0568,0.0381,-0.327,-0.256,-0.647,0.401,0.611,1.6,0.211,0.953
